In the library only some 21% were active in any assay of this set; here they are far more common.
IL1B secr inh = blocks inflammasome-driven IL-1 beta release | THP-1 LPS/ATP IL-1B secretion, AlphaLISA, 16 h; stronger effect = lower value | activity change, % at 57.5 µM | 360,000 compounds, 4.7% hits; in the data active = activity change below about -50%; inconclusive = mostly about -30% to -49%; note: % is set by controls: 0 for no effect and ±100 for the full control effect
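THP-1 cells pretreated 1 hr with compounds (up to 57.5 uM final), then stimulated with LPS (250 ng/mL final) plus ATP (1.25 mM final); secreted IL-1B measured by AlphaLISA after 16 hr, decreased signal indicating inhibition.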
ClpP mod = qHTS Assay for Activators of ClpP | ATP-dependent Clp protease proteolytic subunit (Bacillus subtilis (strain 168)), P80244 | purified B. subtilis ClpP, FRET peptide cleavage, 20 min | 340,000 compounds, 1.9% hits | Potency, µM (top dose mostly 57.5 µM), inactives show at the highest dose activity change, negative = active | AID 651965, 2013; active = well fitted falling curve with a large enough effect; inconclusive = small, poorly fitted or top-dose-only effect; inactive = no such curve, though single readings can be large or run the other way; note: potency is the fitted concentration of half-maximal effect; the source files actives as falling curves though it sought activators and does not explain the sign; nearly all actives have a fitted effect of over 65% in size
Target sequence (P80244 whole entry, looked up): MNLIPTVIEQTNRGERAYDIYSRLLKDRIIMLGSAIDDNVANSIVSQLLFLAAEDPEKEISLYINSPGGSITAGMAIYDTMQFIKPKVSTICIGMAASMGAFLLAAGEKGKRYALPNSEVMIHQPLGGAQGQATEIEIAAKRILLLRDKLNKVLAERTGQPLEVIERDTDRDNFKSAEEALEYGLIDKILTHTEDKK
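Purified B. subtilis ClpP, 10 microg/mL final in Tris/HCl pH8 with KCl, BSA, glycerol and Tween-20, cleaved an Abz/nitrotyrosine-quenched decapeptide. Fluorescence (ex 320, em 430) was read at 0 and 20 min at room temperature. Delta was normalized to 5.8 microM ADEP and DMSO/no-enzyme controls.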
DT40 TDP1 no CPT = qHTS for Inhibitors of human tyrosyl-DNA phosphodiesterase 1 (TDP1): qHTS in cells in absence of CPT; DT40 Tdp1-/- hTDP1 cells, no CPT, ATP luminescence, 48 h; Potency, µM (doses to about 46.2 µM), for inactives: at the top dose activity change, negative = growth inhibition, actives largely listed as inhibitors; 420,000 compounds, 15% hits; AID 686978, 2013; note: potency is the fitted concentration of half-maximal effect; % is set by controls: 0 for no effect and ±100 for the full control effect; nearly all actives have a fitted effect of over 55% in size
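Compound effects on proliferation are scored in DT40 Tdp1-/-;hTDP1 cells in the absence of CPT. ATP levels (CellTiter-Glo luminescence) are recorded after a ≥48 hr, 37 °C incubation.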
DRD3 agonist = D3 dopamine receptor (human) agonism; D3R DiscoveRx beta-arrestin cells, luminescence, 90 min; max activation, %; 410,000 compounds, 0.58% hits; AID 652048; in the data active = max activation above about 30%; note: 0% is about no effect
Target sequence (P35462 whole entry, looked up): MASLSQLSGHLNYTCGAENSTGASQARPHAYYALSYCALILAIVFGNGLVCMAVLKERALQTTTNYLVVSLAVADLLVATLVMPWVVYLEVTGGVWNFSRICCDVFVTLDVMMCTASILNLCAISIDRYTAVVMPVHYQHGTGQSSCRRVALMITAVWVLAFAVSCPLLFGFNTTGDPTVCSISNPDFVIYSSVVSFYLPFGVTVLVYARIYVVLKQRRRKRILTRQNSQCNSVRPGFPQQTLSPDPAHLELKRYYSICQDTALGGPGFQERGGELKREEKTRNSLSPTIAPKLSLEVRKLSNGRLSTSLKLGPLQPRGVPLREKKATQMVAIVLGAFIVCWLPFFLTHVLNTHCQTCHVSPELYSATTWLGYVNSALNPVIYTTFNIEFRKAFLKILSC
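Agonist mode: compounds and dopamine controls were applied to plated cells for 90 min at 37 degrees C after an overnight attachment at 1500 cells/well. Luminescent read-out followed 30 - 60 minutes at room temperature with DiscoveRx detection reagent.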
D3 antag = blocks the human D3 dopamine receptor. AID 652054. 360,000 compounds, 2.5% hits. P35462. D3R cells, DiscoveRx beta-arrestin luminescence, antagonist mode; stronger effect = lower value. max response, negative = inhibition, %; in the data active = max response below about -50%; inconclusive = no clear call, values can overlap the other calls; note: % is set by controls: 0 for no effect and ±100 for the full control effect
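Cells expressing the human receptor were seeded at 1500 cells/well, incubated overnight at 37 degrees C in 5% CO2, then exposed to library compounds with dopamine controls for 90 minutes at 37 degrees C before luminescent detection.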
TDP1 cell CPT = DT40-hTDP1 cell growth loss with CPT. chicken DT40 Tdp1-/-;hTDP1 cells + 20 nM CPT, ATP luminescence, 48 h. Potency, µM (series often up to 46.2 µM), without a hit: at the top dose activity change, negative = growth inhibition, actives largely listed as inhibitors. 420,000 compounds, 12% hits. AID 686979; note: potency is the fitted concentration of half-maximal effect; % is set by controls: 0 for no effect and ±100 for the full control effect; nearly all actives have a fitted effect of over 55% in size
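Chicken DT40 Tdp1-/- cells stably complemented with human TDP1 were seeded at 400 cells/well in medium containing 20 nM camptothecin, exposed to pin-transferred compounds, and grown at 37 °C for at least 48 hr. Viability was read as ATP luminescence.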
* = called active by the depositor; ? = inconclusive; . = no result shown. Unless noted, calls come from the whole dose curve; as a rule, active = well fitted inhibition curve with a large enough effect; inconclusive = small, poorly fitted or top-dose-only effect; inactive = flat fitted curve, though single readings scatter.

SMILES	IL1B secr inh	ClpP mod	DT40 TDP1 no CPT	DRD3 agonist	D3 antag	TDP1 cell CPT
Cc1ccc2cc(C#N)c(N3CCN(C(=O)c4cccs4)CC3)nc2c1	5	0%	21µM*	3	16	?
COc1ccccc1N1CCN(C(=O)c2cc(-c3ccccc3O)on2)CC1	19	-3%	18µM*	-12	-10	21µM*
CN(C)CCNC(=O)c1cccc(-c2cnc3c(NC=O)cc(-c4ccc(S(C)(=O)=O)cc4)cn23)c1	-5	-20%	7%	-1	4	8%
O=C(/C=C/c1cccs1)N1CCN(c2ccc(F)cc2)CC1	-17	0%	?	4	18	-14%
O=c1c2ccccc2nc(-c2cccs2)n1-c1cccc2ccccc12	-1	-16%	21µM*	1	-9	?
Cc1nc2cc3c(=O)n(C)cnc3cc2n1Cc1ccccc1	0	?	16µM*	-6	-16	-15%
O=C(Nc1ccc(NC(=O)c2cccs2)cc1)c1ccc(Br)o1	-21	-6%	?	-2	3	?
CCC(Sc1nc2cc3c(cc2c(=O)n1CCCC(=O)NCc1ccc2c(c1)OCO2)OCO3)C(=O)NCCCOC (centres undefined)	.	-3%	-16%	10	.	-4%
Cc1ccc(C)c(NC(=O)C(NS(=O)(=O)c2ccc3c(c2)CCC(=O)N3)c2ccccc2)c1 (centres undefined)	.	2%	-16%	-1	.	?
CCc1cccc(CC)c1NC(=S)NCCc1c(C)[nH]c2ccccc12	-21	-4%	?	-7	-23	?
C=CCn1c(C)cc(C(=O)COc2ccc(N(C)S(=O)(=O)c3ccc(NC(C)=O)cc3)cc2)c1C	-29	1%	5.8µM*	-5	8	9.2µM*
CCOC(=O)C1CCCN(C(=O)Cn2ncc3c4ccccc4n(C)c3c2=O)C1 (centres undefined)	.	5%	?	-6	.	-2%
COc1ccc(Cl)cc1NC(=O)CSC1=Nc2ccccc2C2=NC(CCC(=O)NCc3ccc(F)cc3)C(=O)N12 (centres undefined)	.	-10%	16µM*	-19	.	23µM*
CCOc1ccc(CN(C)CC(=O)Nc2cccc(C)c2)cc1OC	10	.	9.2µM*	5	17	21µM*
CC(C)(C)N=C1NN=C(c2ccc(Cl)cc2)CS1	-1	-2%	18µM*	-11	-8	?
O=C(CN1CCN(Cc2ccc(Cl)cc2)C1=O)NCCCN1CCN(c2ccc(F)cc2)CC1	-70*	-3%	10µM*	-48	-66*	8.9µM*
COc1ccc(C(=O)C2CCCN(C(=O)c3ccc4nccnc4c3)C2)c(C)c1 (centres undefined)	0	2%	?	-8	11	?
O=C(NCc1ccc(F)cc1Cl)c1cc(=O)[nH]c2ccc(S(=O)(=O)N3CCCCC3)cc12	.	-4%	-23%	2	.	-17%
Cc1nn(-c2ccccc2)c2c1C(c1ccc([N+](=O)[O-])cc1)C(C#N)=C(N)O2 (centres undefined)	-12	0%	?	0	-21	15µM*
COc1ccc(Cl)cc1NC(=O)CN(C)C(=O)c1sccc1-c1ccccc1	14	3%	?	-3	0	?
COc1ccc(S(=O)(=O)N(CCc2ccccc2)CC(=O)NCc2ccccc2)cc1OC	.	-2%	?	-10	.	16µM*
Fc1cccc(Nc2ncnc3c2cnn3-c2ccccc2)c1	-10	?	16µM*	4	0	?
Cc1cc(C)c(NC(=O)C(C)Sc2nc3ccc(N4C(=O)c5ccccc5C4=O)cc3s2)c(C)c1 (centres undefined)	1	-2%	35µM*	-13	5	?
COc1ccc2[nH]c(CN3CCN(CC=C(C)C)C(CCO)C3)c(C)c2c1 (centres undefined)	-3	-1%	-13%	-8	14	0%
COc1ccc2c(c1)CCC(=O)[C@H](O)C[C@H](c1ccccc1)OC2=O	3	2%	?	-11	-17	?
SMILES	IL1B secr inh	ClpP mod	DT40 TDP1 no CPT	DRD3 agonist	D3 antag	TDP1 cell CPT
O=C(NCCc1ccccc1)c1cc([N+](=O)[O-])ccc1N1CCOCC1	-18	.	-23%	2	1	?
CCc1nnc(SCc2cn3c(C)cc(C)nc3n2)n1N	27	11µM*	-5%	9	31	-1%
Cc1ccc(S(=O)(=O)Cn2nnnc2C(C)N2CCN(C(=O)c3ccco3)CC2)cc1 (centres undefined)	5	1%	-2%	0	9	3%
COc1ccc(CCNCc2ccc(OCc3ccccc3)cc2)cc1	-99*	.	?	-3	-8	?
COc1ccc(OC)c(CNC(=O)c2ccccc2NC(=O)c2nsc3ccccc23)c1	.	-14%	?	-7	.	?
Cc1cc2c(cc1C)-n1nnnc1C(N1CCCC1)C(=O)N2 (centres undefined)	3	-2%	-29%	9	30	-16%
CCOC(=O)C1C(=O)CC(C)(O)C(C(=O)OCC)C1c1ccc([N+](=O)[O-])cc1 (centres undefined)	-23	-4%	-5%	2	-7	-18%
CCCCCCCCCCCCCCCCCCO	.	.	-3%	13	.	-15%
Cc1ccc2c(c1)NC(=O)C(CC(=O)Nc1cc(Cl)ccc1C)O2 (centres undefined)	.	-2%	-25%	-10	.	-18%
Cc1ccc(-c2ccccc2NC(=O)C2C3C=CC(C3)C2C(=O)O)o1 (centres undefined)	4	25µM*	-19%	6	11	-28%
CN(C)c1ccc(C(CNC(=O)COc2ccc(Cl)cc2)N2CCCC2)cc1 (centres undefined)	?	0%	?	-9	-4	?
COc1ccc(S(=O)(=O)Nc2cc3c4c(c2)CCN4C(=O)CC3)cc1C	13	.	?	5	-10	?
O=C(N/N=C/c1cn(-c2ccccc2)nc1-c1cccnc1)c1ccccc1	?	.	23µM*	-3	5	23µM*
CCNC(=O)c1cc2c(c(-c3cccc(-c4cc5ccccc5o4)c3)n1)[C@H](CCO)N(C(=O)NC(C)C)C2	-23	5%	9.2µM*	0	43	21µM*
CCCCCCc1c(C)c2ccc(OCC(=O)N3CCC[C@H]3C(=O)O)c(C)c2oc1=O	3	5%	-2%	-39	-14	-5%
O=C(CCSc1nc(-c2ccc3c(c2)OCO3)cc(C(F)(F)F)n1)NCc1ccccc1	15	-3%	15µM*	-4	-5	?
O=C1CCC[C@@H]2C=C[C@H](c3ccc(Br)cc3)[C@H]3CCN1[C@@H]32	-4	-2%	18µM*	-2	-21	?
Cc1cc(C)c(NC(=O)CCCn2c(C)c3cnn(-c4ccccc4)c(=O)c3c2C)c(C)c1	.	-1%	23µM*	-4	.	?
O=C(c1ccc2c3c(cccc13)CC2)C1CCCN(Cc2ccc(OCCO)cc2)C1 (centres undefined)	-13	4%	?	-1	-97*	?
CCc1ccc2[nH]c(=O)c(CN(CCN3CCOCC3)C(=O)Nc3ccccc3F)cc2c1	-10	-12%	?	7	21	?
COc1ccc(N2CCN(C(=O)c3ccc4c(c3)CC(c3ccccc3)OC4=O)CC2)cc1 (centres undefined)	-11	.	21µM*	0	3	?
O=C(CCc1nnc2n(Cc3ccc(Cl)cc3)c(=O)c3ccccc3n12)N1CCN(c2ccccn2)CC1	.	-8%	21µM*	5	18	21µM*
N=C1SC(CC(=O)Nc2ccccc2[N+](=O)[O-])C(=O)N1c1ccccc1 (centres undefined)	-28	0%	-28%	-15	-62*	?
COc1ccc(NC(=O)/C=C/c2ccccc2[N+](=O)[O-])c(OC)c1	-13	-3%	?	-2	5	?
CCOC(=O)c1ccc(NC(=O)CCc2nc(-c3cccc(C)c3)no2)cc1	?	2%	16µM*	2	36	?

High-throughput results as filed in PubChem BioAssay.
